High-throughput results: PubChem, National Center for Advancing Translational Sciences (NCATS)
Sampled rows, rich in hits. Any-hit rate of the full collection: about 3.7%.
Nrf2 ARE act – qHTS of Nrf2 Activators; AID 624171, 2012; AREc32 ARE-luciferase reporter (MCF7-derived line), luminescence, 24 h; hit rate 0.31% among 410,000; Potency, µM (doses to about 46.1 µM), without a hit: top-dose activation, hits mostly activators; note: potency is the fitted concentration of half-maximal effect; % of control where 0% means no effect; nearly all actives have a fitted effect of over 65% in size
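AREc32 cells carrying an ARE-driven firefly luciferase, 1000 cells/well in OPTI-MEM with 5% FBS, dosed after overnight attachment and incubated 24 hr at 37 deg C. Steady-Glo luminescence read after 30 min at RT.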
A549 tox – Nrf2 qHTS screen for inhibitors: counterscreen for cytotoxicity. hit rate 0.16% among 390,000. Potency, µM (highest dose often 46 µM), inactives show at the top dose activity change, negative = cytotoxicity, usual class: inhibitors. A549 ARE-Fluc cells, CellTiter-Fluor viability, 18-24 h; note: potency is the fitted concentration of half-maximal effect; % is set by controls: 0 for no effect and ±100 for the full control effect
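Cytotoxicity counterscreen: CellTiter-Fluor fluorescence was measured in A549 ARE_Fluc cells after 18-24 h of compound exposure in a concentration series. The subsequent BugLite luminescent read reports ARE-luciferase activity.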
Nrf2 block – Nrf2 qHTS screen for inhibitors; A549 ARE-Fluc reporter, luciferase luminescence, 18-24 h; Potency, µM (series often up to 46 µM), for the others: at the highest dose activity change, negative = inhibition, most hits filed as inhibitors; hit rate 2.1% among 360,000; AID 504444, 2011; note: potency is the fitted concentration of half-maximal effect; % is set by controls: 0 for no effect and ±100 for the full control effect; nearly all actives have a fitted effect of over 60% in size
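Nrf2 function is reported as luminescence of an ARE-controlled luciferase in A549 cells. Compounds were tested at several concentrations, and a CellTiter-Fluor read on the same wells flagged cytotoxicity.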
miR-21 act – qHTS Assay for Modulators of miRNAs and/orActivators of miR-21; HeLa miR-21 FLuc reporter, luciferase, 48 h; Potency, µM (doses to about 38.3 µM), without a hit: at the highest dose activity change, positive = activation, actives largely listed as activators; 340,000 tested, under 10 active; AID 2288, 2010;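 note: % of control where 0% means no effect; miR-21 action dims this reporter so a rising signal means less miR-21 action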
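Using DMEM plus 10% FBS, HeLa miR-21-FLuc cells are incubated with test compounds (final up to about 40uM) for 48 hours; firefly luciferase signal is then imaged following reagent-mediated lysis.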
ClpP mod – qHTS Assay for Activators of ClpP; ATP-dependent Clp protease proteolytic subunit (Bacillus subtilis (strain 168)), P80244; purified B. subtilis ClpP, FRET peptide cleavage, 20 min; Potency, µM (top dose mostly 57.5 µM), for the others: top-dose activity change, negative = active; hit rate 1.9% among 340,000; active = well fitted falling curve with a large enough effect; inconclusive = small, poorly fitted or top-dose-only effect; inactive = no such curve, though single readings can be large or run the other way; note: potency is the fitted concentration of half-maximal effect; the source files actives as falling curves though it sought activators and does not explain the sign; nearly all actives have a fitted effect of over 65% in size
Target sequence (P80244 whole entry, looked up): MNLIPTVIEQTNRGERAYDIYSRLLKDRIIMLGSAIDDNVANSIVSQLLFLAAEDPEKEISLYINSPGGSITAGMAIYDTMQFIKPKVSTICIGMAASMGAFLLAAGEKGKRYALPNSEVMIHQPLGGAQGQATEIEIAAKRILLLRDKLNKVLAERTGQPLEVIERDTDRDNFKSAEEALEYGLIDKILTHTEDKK
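ClpP 10 microg/mL final, pH 8 Tris/KCl buffer with BSA, glycerol, Tween-20; compound pinned in; FRET-FV substrate; RT 20 min; Ex320/Em430; ΔFRET vs ADEP 5.8 microM, DMSO, no enzyme.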
TCR activator – Activators of T cell receptors: qHTS campaign; primary human leukocytes, anti-CD3, IL-2 HTRF, 48 h; 330,000 tested, under 10 active; Potency, µM (doses to about 9.22 µM), inactives show at the top dose activation of IL-2 secretion, hits mostly activators; note: % of control where 0% means no effect
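IL-2 release read by HTRF sandwich (Eu cryptate donor, d2 acceptor, 665 nm emission) after 48 hr exposure of primary human leukocytes to compound together with anti-CD3 beads in the absence of co-stimulatory signals.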
An asterisk follows results filed as active; ? = inconclusive; . = not tested or not shown; [ ] = another dose, or the depositor's remark. Unless noted, calls come from the whole dose curve; as a rule, active = well fitted curve in the direction sought with a large enough effect; inconclusive = small, poorly fitted or top-dose-only effect, or another doubt; inactive = no such curve, though single readings can be large; an effect the other way counts as inactive or inconclusive.

SMILES | Nrf2 ARE act | A549 tox | Nrf2 block | miR-21 act | ClpP mod | TCR activator
CCCCCCC[n+]1ccc(/C=C/c2c[nH]c3ccccc23)c2ccccc21 | . | . | . | . | 4% | .
Cc1nc2c(C#N)c(-c3ccc(Cl)cc3)ccn2n1 | 0% | 1% | 6% | -11% | -22% | -10%
CCN(CC)CCNc1ccc(CO)c2sc3ccccc3c(=O)c12 | 0% | 16µM* | 6.5µM* | ? | -3% | -5%
CC(C)OCCCNC(=O)CCCn1c(SCC(N)=O)nc2c(sc3ccccc32)c1=O | -1% | -12% | -12% | 0% | -7% | .
COc1ccccc1N1CCN(C(c2ccc(F)cc2)c2nnnn2C(C)C)CC1 (configuration not stated) | 0% | 1% | 9% | -3% | 18µM* | 5%
O=C1NC(=S)S/C1=C\c1ccc(SCc2ccccc2)o1 | 25% | ? | 21µM* | 5% | -1% | 5%[46.1 µM]
c1cncc(C(c2nnnn2C2CCCC2)N2CCCC2)c1 (configuration not stated) | 0% | 9% | 10% | -4% | -1% | 7%
CC(C)(C)c1nc2c(C#N)c(-c3ccc(Cl)cc3)ccn2n1 | 0% | -1% | ? | -21% | 28µM* | 2%
O=C1CCCc2c1[nH]c1ccc(CN3CCCCC3)cc21 | 10% | 11% | 9% | -16% | 28µM* | 0%
CC(C)CN1C(=O)c2ccc(NC(=O)c3ccco3)cc2C1=O | 9% | 1% | ? | -41% | . | -4%
O=C(CN1CCOCC1)Nc1ccc(-c2nc3ccccc3[nH]2)cc1 | 3% | -3% | 10% | -39% | 25µM* | 2%
O=C(CSc1ccc(-c2nc3ccccc3[nH]2)cn1)Nc1ccc(S(=O)(=O)N2CCCC2)cc1 | 4% | 1% | 16% | -10% | 20µM* | 1%[46.1 µM]
COc1ccccc1C(=O)Nc1nnc(-c2ccc(F)cc2)s1 | 5% | 2% | ? | -27% | . | -1%
CCOC(=O)c1ccc(NS(=O)(=O)c2ccc(SC)cc2)cc1 | 0% | ? | 23µM* | -3% | 0% | 7%
CC1=Nc2ccc(C)c3nc(C)cc(c23)N1c1ccc(C)cc1 | 3% | 4% | 12% | . | -17% | 5%
Cc1cc(Br)cn2c(Cc3ccccc3C(F)(F)F)c(-c3cccc(Br)c3)nc12 | 10% | . | . | . | -4% | .
COc1cc2c(cc1OC)C1CCc3cc4c(cc3C1N=C2)OCO4 (configuration not stated) | 0% | . | . | . | -11% | .
COc1ccc(Nc2nc(-c3ccc4c(c3)NC(=O)CO4)cs2)cc1 | 6% | -13% | -26% | 26% | . | 0%
CCc1sc(-c2cc3ccc(O)cc3oc2=O)nc1-c1ccc(C)cc1 | . | ? | 3% | . | ? | .
CC(=O)c1ccc(NC(=O)c2ccc3c(=O)n4c(nc3c2)CCCCC4)cc1 | 1% | 1% | -2% | 9% | 0% | -2%
O=[N+]([O-])c1cccc(S(=O)(=O)NCc2ccncc2)c1 | 0% | ? | 7.3µM* | 18% | . | -6%
COc1ccc(NC(=O)Cc2c(C(=O)O)[nH]c3ccccc23)cc1OC | -1% | 12% | 22%[9.27 µM] | 0% | 1% | .
COc1ccc(C(=O)/C(C#N)=N/Nc2ccc([N+](=O)[O-])cc2)cc1 | -1% | ? | 2.6µM* | 23% | 3% | 3%
C[C@@H]1COC(=O)[C@@H](CC(=O)OC(C)(C)C)C/C=C\C[C@H](CC(=O)NCCO)C(=O)N1 | -1% | -3% | 8% | . | 2% | -4%
O=C(CN(c1ccc(Br)cc1)S(=O)(=O)c1ccc(Cl)c([N+](=O)[O-])c1)NCCc1ccccc1 | 0% | -1% | -2% | 0% | 25µM* | 2%
COc1ccc(CNC(=O)c2ccc3c(=O)n4c(nc3c2)CCCCC4)cc1OC | 0% | -14% | 6.5µM* | . | ? | 1%
